Among the data in PubChem BioAssay AID2061324 (National Center for Advancing Translational Sciences (NCATS), 2025) are Potency values, retold here.

Records with an inconclusive call do not appear. Activity calls are given as the source filed them. The call rests on the fitted dose curve; in most records, active means well fitted inhibition curve with a large enough effect; inconclusive means small, poorly fitted or top-dose-only effect; inactive means flat fitted curve, though single readings scatter. Square brackets hold non-standard residues; d marks the D form. Peptide text beside a SMILES is read from it. Dolaproine = CO[C@@H]([C@@H]1CCCN1)[C@@H](C)C(=O)O; Dil = CC[C@H](C)[C@H](NC)[C@@H](CC(=O)O)OC; NMeV = CN[C@H](C(=O)O)C(C)C

The assay is described as follows: Identification of antibody-drug conjugate (ADC) payloads which are substrates of ATP-binding cassette drug efflux transporters: ABCG2-HEK293-pcDNA cell line. The conditions noted are these: ABCG2-HEK293 transfected cells viability, CellTiter-Glo, 48 h. The source says:
Antibody-drug conjugates (ADCs) feature an antibody recognizing a specific protein joined to a potent toxic payload. Numerous antibody-drug conjugates have received FDA approval; however, clinical resistance arises. Resistance mechanisms include decreased expression or mutation of the antibody target, impaired payload release, or increased expression of ATP-binding cassette (ABC) efflux transporters associated with multidrug resistance. We therefore sought to characterize the interaction of ABC multidrug transporters with ADC payloads. We performed a high-throughput screen with 27 common ADC payloads using cells lines expressing ABC transporters P-glycoprotein (P-gp, encoded by ABCB1) or ABCG2 (encoded by ABCG2). Confirmatory assays were also performed using cells transfected to express P-gp, ABCG2, or MRP1 (encoded by ABCC1). Several commonly used ADC payloads were substrates of P-gp, including calicheamicin gamma1, monomethyl auristatin E, DM1, and DM4. All the pyrrolobenzodiazepines tested - SJG136, SGD-1882, SG2057, and SG3199 - were substrates of P-gp, ABCG2, and MRP1. […] These findings highlight the risk of transporter-mediated resistance with certain ADC payloads and underscore the importance of selecting payloads that evade ABC transporter recognition in future ADC development.
HEK-293 cells were transfected with empty vector (pcDNA) or vector containing the human ABCB1 (MDR-19), ABCG2 (R-5), or ABCC1 gene (MRP1) and were maintained in EMEM with 2 mg/mL G418 added to maintain transporter expression. The HeLa derivative KB-3-1 and the P-gp overexpressing KB-8-5-11 subline were maintained in DMEM; KB-8-5-11 additionally received 100 ng/mL colchicine. H460 parental cells were obtained from the Division of Cancer Treatment and Diagnosis Tumor Repository, National Cancer Institute at Frederick, MD and were cultured in RPMI. The ABCG2 expressing subline H460 MX20 was generated by selecting H460 cells in 20 nM mitoxantrone. Media in all cases was supplemented with 10% FBS and 1% penicillin-streptomycin. We explored 27 common ADC payloads, in two orthogonal, paired cell line sets-a drug selected and transfected set for each transporter--to identify substrates of the ABC transporters P-gp and ABCG2. Compounds were sourced from Levena Biopharma (San Diego, CA), Selleck Chem (Houston, TX), ChemieTek (Indianapolis, IN), or Microsource Discovery Systems (Gaylordsville, CT). Screening was performed as previously described. Briefly, cells were plated at a density of 500 cells/well in 1536 well plates with compounds added using a 1536-head pin tool (Kalypsys, San Diego CA). Cells were incubated with cytotoxic drugs and processed with CellTiter Glo reagent (Promega, Madison, WI) to determine viability after 48 hours. P-gp substrates were identified by comparing compound activity between paired sets of low-expressing (sensitive) and over-expressing (resistant) cell lines.
For `COC(=O)c1cc2c3c(cc(O)c2[nH]1)N(C(=O)c1cc2cc(OC)c(OC)c(OC)c2[nH]1)CC3CCl` (stereo unspecified), the Potency is 3.4 nM (active).

In the case of `CN(C)CCOc1ccc2[nH]c(C(=O)N3C[C@@H](CCl)c4c3cc(O)c3ccccc43)cc2c1`, the Potency was 0.8 nM (active).

In the case of `CC[C@]1(O)CC2CN(CCc3c([nH]c4ccccc34)[C@@](C(=O)OC)(c3cc4c(cc3OC)N(C)[C@H]3[C@@](O)(C(=O)OC)[C@H](OC(C)=O)[C@]5(CC)C=CCN6CC[C@]43[C@@H]65)C2)C1` (stereo partly specified), the Potency was 300 nM (active).

With `CC[C@H](C)[C@@H]([C@@H](CC(=O)N1CCC[C@H]1[C@H](OC)[C@@H](C)C(=O)N[C@@H](Cc1ccccc1)C(=O)O)OC)N(C)C(=O)[C@@H](NC(=O)[C@@H](NC)C(C)C)C(C)C` (H-[NMeV]V[Dil][Dolaproine]F-OH), the Potency is 3360 nM (active).

On to `COc1cccc2c1C(=O)c1c(O)c3c(c(O)c1C2=O)C[C@@](O)(C(=O)CO)C[C@@H]3O[C@H]1C[C@H]2[C@H](O[C@@H]3[C@@H](OC)OCCN32)[C@H](C)O1`, for which the Potency was 0.2 nM (active).

For `CC(C)(C)OC(=O)Nc1ccc2[nH]c(C(=O)N3C[C@@H](CCl)c4c3cc(O)c3ccccc43)cc2c1`, the Potency was 16.9 nM (active).

`CC[C@H](C)[C@@H]([C@H](N)CC(=O)N1CCC[C@H]1[C@H](OC)[C@@H](C)C(=O)N[C@@H](Cc1ccccc1)c1nccs1)N(C)C(=O)[C@@H](NC(=O)[C@H](C(C)C)N(C)C)C(C)C`: the Potency is 6 nM (active).

Consider `CCN(C(C)=O)[C@H]1CO[C@@H](O[C@H]2[C@H](O[C@H]3C#C/C=C\C#C[C@]4(O)CC(=O)C(NC(=O)OC)=C3/C4=C\CSSSC)O[C@H](C)[C@@H](NO[C@H]3C[C@H](O)[C@H](SC(=O)c4c(C)c(I)c(O[C@@H]5O[C@@H](C)[C@H](O)[C@@H](OC)[C@H]5O)c(OC)c4OC)[C@@H](C)O3)[C@@H]2O)C[C@@H]1OC`, for which the Potency is 2.7 nM (active).

As for `COc1cc2cc(c1Cl)N(C)C(=O)C[C@H](O)[C@]1(C)O[C@H]1[C@H](C)C1C[C@@](O)(NC(=O)O1)[C@H](OC)/C=C/C=C(\C)C2`, the Potency is 4750 nM (active).

On to `CCN[C@H]1CO[C@@H](O[C@H]2[C@H](O[C@H]3C#C/C=C\C#C[C@]4(O)CC(=O)C(NC(=O)OC)=C3/C4=C\CSSSC)O[C@H](C)[C@@H](NO[C@H]3C[C@H](O)[C@H](SC(=O)c4c(C)c(I)c(O[C@@H]5O[C@@H](C)[C@H](O)[C@@H](OC)[C@H]5O)c(OC)c4OC)[C@@H](C)O3)[C@@H]2O)C[C@@H]1OC`, for which the Potency is 1.1 nM (active).

As to `Cc1nc(Nc2ncc(C(=O)Nc3c(C)cccc3Cl)s2)cc(N2CCN(CCO)CC2)n1`, the Potency is 4750 nM (active).
